# Test results taken from PubChem BioAssay.
# Calls of active or inactive are those of the source.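 The calls were made as follows: active = calcium signal rise above buffer-control mean plus 5 SD in both duplicates, and also a hit in the primary screen; inactive = the rest.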
# Target: Short transient receptor potential channel 4 (Mus musculus) (UniProt Q9QUQ5)
# Assay: calcium flux activators in TRPC4/5HT1a cells, counter-screen for TRPC4 activator project, cell-based, second counter screen, HEK293 TRPC4/5HT1a, Fluo-4 (AID 434977)
# Conditions: Fluo-4 calcium flux, at 10 µM
row,SMILES,outcome
1,CN(C)CCCN(Cc1cc2cc3c(cc2[nH]c1=O)OCO3)C(=S)NCc1ccco1,inactive
2,Cc1cc(OCC(=O)Nc2ccc(N3CCN(C)CC3)cc2)ccc1Cl,inactive
3,O=C(Nc1ccccc1Oc1cccnc1)C1CCCN(Cc2ccc(F)cc2)C1 (stereo not drawn),inactive
4,Cc1ncsc1CCOC(=O)c1cccc([N+](=O)[O-])c1,inactive
5,N#C/C(=N\Nc1cccc([N+](=O)[O-])c1)C(=O)c1ccc(Br)cc1,inactive
6,CC(NC(=O)c1ccco1)C(c1cccs1)N1CCN(c2ccccc2)CC1 (stereo not drawn),inactive
7,O=C(Cc1ccccc1[N+](=O)[O-])OCc1cccc([N+](=O)[O-])c1,inactive
8,CCOc1cc(CNCCCN2CCOCC2)cc(Br)c1OCc1ccccc1Cl,inactive
9,O=C(NCCN1CCOCC1)c1cc2sccc2n1Cc1ccc(F)cc1,inactive
10,Cn1c(-c2ccc(F)cc2)cnc1NCc1ccc(F)cc1F,inactive
11,Cc1[nH]c2ccc(C(=O)OC(C)C(=O)N(C)c3ccccc3)cc2c1C (stereo not drawn),inactive
12,COc1cc(/C=C2\SC(=O)N(c3ccccc3Cl)C2=O)cc([N+](=O)[O-])c1O,inactive
13,Cc1ccc2nc(C)cc(Nc3ccc4c(c3)OCCO4)c2c1,inactive
14,CC1CCN(CCCOc2ccc(OCc3ccccc3)cc2)CC1,inactive
15,COCCn1c(SCC(=O)c2ccccc2)nc2ccccc2c1=O,inactive
16,O=C(c1ccco1)N1CCN(C/C=C/c2ccccc2)CC1,inactive
17,Nc1cc(N2CCCCC2)c([N+](=O)[O-])cc1Cl,inactive
18,Cc1cc(Cl)c2oc(C(=O)N(C)Cc3nccn3C)c(C)c2c1,inactive
